Laboratory results from PubChem BioAssay AID1471 (National Center for Advancing Translational Sciences (NCATS), 2008).
Several values for one entry are separate records, joined by “and”; a condition that tells them apart may be missing. Equal entries are not always repeated. The whole screen tested about 230,000 compounds, of which about 310 (0.13%) were called active. A call without a number means that no potency is given here. Another 2% or so got no clear call; they are omitted. The sample as a whole holds a higher share of actives than the screen did. Values without a mark were called inactive. Calls come from the whole dose curve; as a rule, active = well fitted activation curve with a large enough effect; inconclusive = small, poorly fitted or top-dose-only effect; inactive = no such curve, though single readings can be large or run the other way.

Test: qHTS Multiplex Assay to Identify Dual Action Probes in a Cell Model of Huntington: Cytoprotection (ATP); note: nearly all actives have a fitted effect of over 45% in size;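 for cytoprotection (ATP increase): toxic huntingtin expression switched on by the ecdysone agonist tebufenozide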
Settings: PC12 HTT-Q103 induced, ATP luminescence, 40 h; series mostly up to 56.4 µM
Description: NIH Chemical Genomics Center [NCGC]
NIH Molecular Libraries Probe Production centers Network [MLPCN]
Assay Submitter (PI): Wei Zheng
Huntington's disease is a neurodegenerative disorder caused by a trinucleotide repeat expansion in Exon 1 of the Huntingtin gene. The CAG trinucleotide encodes glutamine and polyglutamine expansions cause cell death in selective areas of the brain. Huntington polyglutamine repeats have the tendency to form aggregates which are observable in later stages of the disease. The exact nature of the aggregates, whether toxic, protective, or insignificant, is unclear.
A stable PC12 cell line containing a gene fusion of Exon 1 of the Huntingtin gene linked to GFP under the control of the inducible ecdysone promoter were used as the cell-based model of Huntington Disease for high throughput screening. Exon 1 of the Huntingtin gene contained an expansion of 103 polyglutamines (Q103) which, when expressed, caused cell death and distinct, bright GFP aggregates. The amount of cell death and the size and intensity of GFP aggregates increased over time and induction level. The cell death were quantified with a measurement of ATP content in the cells. A maximal 40-50% of cell death was observed when the Huntington gene was induced in this cell line.
We optimized this assay in a homogeneous 1536 well format. A quantitative high throughput screen (qHTS) was conducted on the PC12 cells which were induced to express the toxic fusion construct. Small molecules which prevented cell death were identified by using a luminescent ATP quantification method (Perkin Elmer's ATPlite).
PC12 cells stably containing a construct with an ecdysone inducible promoter expressing GFP fused to the exon 1 of HTTQ103 (Huntington protein which containing a 103 ployglutamine expansion) were used.
NCGC Assay Protocol Summary:
Sequence, Parameter, Description
1, Reagent, 5 uL 1500 cells/well 1536 TC treated White clear bottom plate
2, Compound, 23 nL Tebufenozide inducer (100 nM final) to all columns
3, Compound, 23 nL 40 uM to 0.5 nM Libraries
5, Reagent, 5 ul ATPLite cell death assay reagent
6, Detector, 4 sec integration with a Viewlux Luminescent
Media consisted of phenol red free DMEM + 5% equine serum (Hyclone # SH30072.03 ), 5% supplemented Bovine Calf Serum (Hyclone # SH30074.03 ), 1x pen/strep, no G418
Control columns: 1 = DMSO, 2= 2 uM teb dilns (1:1), 4 = 100 nM Teb inducer. Sample columns received 100 nM Teb.
Potency is the fitted concentration of half-maximal effect.

SMILES | Potency | cytoprotection (ATP increase)
CC(C)(O)/C=C\C(=O)[C@](C)(O)[C@H]1[C@H](O)C[C@]2(C)[C@@H]3CC=C4[C@@H](C=C(O)C(=O)C4(C)C)[C@]3(C)C(=O)C[C@@]12C | 5.01 µM (active) | 
CC(C)(O)[C@H]1[C@H]2OC(=O)[C@@H]1[C@]1(O)C[C@H]3O[C@]34C(=O)O[C@H]2[C@]14C |  | inactive
C[N+]1(C)C2CC(OC(=O)C(CO)c3ccccc3)CC1[C@@H]1O[C@H]21 (some centres undefined) |  | 17.6% [at 1.9 µM] and 4.91% [at 1.9 µM]
CC1=CC(=O)C2=C(C)C[C@H](O)[C@@H]3[C@@H](OC(=O)[C@H]3C)[C@H]12 |  | inactive
